Measured values as given in PubChem BioAssay (EPA / NIEHS).
Results filed as inconclusive are left out. The source made the active and inactive calls. How the source made its calls, unless noted: active means hit-call score of the fitted dose curve at least 0.9, where 1 is the maximum; inconclusive means response in the unintended direction; inactive means score below 0.9.

Experiments:
[1] = CCTE_Deisenroth_5AR_NBTE_acceptor: CCTE's 5alpha-reductase NanoBRET Target Engagement Assay - Autofluorescence Screen, Deisenroth Lab (AID 2284321; active means hit-call score of the fitted dose curve at least 0.9, where 1 is the maximum; inactive means score below 0.9;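 further: compound fluorescence in the acceptor channel under 460 nm excitation flags autofluorescence artifacts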); settings: actives raise or lower the signal
Method in brief: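 Acceptor fluorescence intensity was read as an artifact-detection endpoint. Test chemicals at an assumed nominal 100 uM were excited at 460 nm across three independent runs. Activity was fitted bidirectionally against DMSO.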

TTR (gene 7276) = assay: CCTE_GLTED_hTTR_0.125uM: CCTE's human Transthyretin (hTTR) Inhibition Assay, with 0.125uM TTR, Great Lakes Toxicology and Ecology Division (GLTED) Lab (AID 2284431; active means hit-call score of the fitted dose curve at least 0.9, where 1 is the maximum; inactive means score below 0.9;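 further: hits lower the fluorescence signal relative to DMSO baseline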)
Method in brief: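 Fluorescence (380 ex, 475 em) reported the ANSA probe remaining bound to 0.125uM human transthyretin. Chemicals were incubated with the protein for 2 hours; activity was scored as loss of signal against DMSO negative control.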

[2] = target: human Caspase 5 (CASP5), CASP5 (gene 838) (UniProt P51878); assay: NVS_ENZ_hCASP5: NovaScreen (NVS) Enzymatic Assay for human Caspase 5 (CASP5) (AID 2283137)
Method in brief: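 Loss of fluorescent signal versus DMSO scored for E. coli-derived human CASP5 cleaving a fluorescent substrate, 2 h post-dosing; compounds first tested at 25 uM in duplicate, hits rerun in concentration series with 50 uM top concentration.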

[3] = target: Androgen Receptor/SRC-1 Co-activator, AR (gene 367) (UniProt P10275); assay: OT_AR_ARSRC1_0480: Odyssey Thera (OT) 8-hour HEK293T Protein-Complementation Assay for Androgen Receptor/SRC-1 Co-activator (AID 2283354);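 further: hits raise the complementation signal above DMSO so AC50 marks enhancers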
Method in brief: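 Reconstituted split-Venus YFP signal from AR–SRC-1 interaction, read by imaging 8 h post-dose in stable HEK293T lines. The 488 nm nucleus-to-cytoplasm ratio (≥400 cells/image) was fitted upward against DMSO.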

[4] = target: Agonist Androgen Response Element (ARE), AR (gene 367) (UniProt P10275); assay: OT_AR_ARELUC_AG_1440: Odyssey Thera (OT) 24-hour CHO-K1 Luciferase Assay for Agonist Androgen Response Element (ARE) (AID 2283379)
Method in brief: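 Readout: luciferase bioluminescence from CHO-K1 ARE-luc cells, measured 24 h post-dosing; agonism = increased mean luminescence vs DMSO controls, fitted in positive direction.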

AR (gene 367) = AR (gene 367) (UniProt P10275); assay: ACEA_AR_antagonist_80hr: ACEA Biosciences xCELLigence Real-Time Cell Analysis on Androgen Receptor Antagonism for Proliferation (AID 2283787);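 further: 22Rv1 human prostate cancer cells with growth followed by electrical impedance; hits lower the impedance growth signal relative to DMSO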
Method in brief: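 Impedance-based real-time growth of 22Rv1 prostate cells, read 80 h after dosing. Eight concentrations, 1:4 series, top 100 uM final (0.5% DMSO), n = 2; signal decrease scored against DMSO.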

[5] = target: Ratio of Nucleoli Translocation and Cytoplasm, AR (gene 367) (UniProt P10275); assay: UPITT_HCI_U2OS_AR_TIF2_Nucleoli_Cytoplasm_Ratio_Antagonist: University of Pittsburgh U2OS Androgen Receptor-Transcriptional Intermediary Factor 2 (AR-TIF2) Antagonism High Content Imaging Assay for Ratio of Nucleoli Translocation and Cytoplasm (AID 2283999);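 further: antagonists lower the DHT-driven ratio of nucleolar to cytoplasmic red signal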
Method in brief: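 High-content imaging of red fluorescence ratio, nucleoli versus cytoplasm, in U2OS expressing AR-RFP and TIF2-GFP, fitted relative to DHT. Compounds tested once at 20 uM final, then 0.195 to 50 uM final in serial dilution.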

[6] = target: Ratio of Nucleoli Translocation and Cytoplasm, AR (gene 367) (UniProt P10275); assay: UPITT_HCI_U2OS_AR_TIF2_Nucleoli_Cytoplasm_Ratio_Agonist: University of Pittsburgh U2OS Androgen Receptor-Transcriptional Intermediary Factor 2 (AR-TIF2) Agonism High Content Imaging Assay for Ratio of Nucleoli Translocation and Cytoplasm (AID 2284000);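 further: hits raise the red nucleolar to cytoplasm ratio above vehicle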
Method in brief: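 Compounds tested at 20 uM final in primary screen (0.2% DMSO) and 0.195-50 uM final in dose-response (0.5% DMSO). Imaging of human U2OS cells bearing RFP-AR and GFP-TIF2; endpoint is nucleoli/cytoplasm red signal ratio, positive direction relative to DMSO.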

[7] = target: human Dopamine Transporter (DAT), SLC6A3 (gene 6531) (UniProt Q01959); assay: NVS_TR_hDAT: NovaScreen (NVS) Transporter Assay for human Dopamine Transporter (DAT) (AID 2283374);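 further: activity means loss of bound radioligand signal relative to DMSO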
Method in brief: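 Duplicate single-point screening at 25 uM preceded concentration-series follow-up of actives. Binding was measured by competitive displacement of a radioligand from DAT protein, filter-counted by scintillation 1 h after dosing. Decrease relative to DMSO taken as activity.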

[8] = target: human Peroxisome Proliferator-activated Receptor alpha (PPARa), PPARA (gene 5465) (UniProt Q07869); assay: NVS_NR_hPPARa: NovaScreen (NVS) Nuclear Receptor Binding Assay for human Peroxisome Proliferator-activated Receptor alpha (PPARa) (AID 2283359);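 further: activity means loss of TR-FRET signal versus DMSO baseline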
Method in brief: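 Loss of TR-FRET binding signal relative to DMSO was measured 1 h after chemical addition to extracted receptor protein. Chemicals were first tested in duplicate at 25 uM, and actives were followed up in concentration series.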

[9] = TOX21_PR_BLA_Followup_Agonist_viability: Viability Assessment in the Tox21 HEK293 Progesterone Receptor (PR) Agonism Beta-lactamase Follow-Up Assay (AID 2283935);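 further: signal loss means lower viability so actives are cytotoxic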
Method in brief: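 Run multiplexed with the beta-lactamase FRET read, this endpoint measures ATP by CellTiter-Glo luminescence (30 min, room temperature). PR-UAS-bla HEK293T cells received compound 6 hr after plating and were then incubated 16 hr at 37C in 2% stripped serum.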

[10] = TOX21_PR_BLA_Followup_Antagonist_viability: Viability Assessment in the Tox21 HEK293 Progesterone Receptor (PR) Antagonism Beta-lactamase Follow-Up Assay (AID 2283936);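 further: cells exposed to compound with R5020 agonist for 16 h; hits lower the luminescence signal meaning cytotoxicity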
Method in brief: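 PR-UAS-bla HEK293T cells in medium with 2% charcoal-stripped FBS were treated with compounds plus R5020 for 16 hr at 37C. After the beta-lactamase read, CellTiter-Glo was added to the same wells and luminescence read after 30 min at room temperature.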

[11] = TOX21_PR_LUC_Followup_Antagonist_viability: Viability Assessment in the Tox21 HEK293 Progesterone Receptor (PR) Antagonism Luciferase Follow-Up Assay (AID 2283940)
Method in brief: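 Viability counter-readout: cellular ATP measured by luciferase luminescence after 16 h compound exposure at 37C of HEK293-PR-A-luc cells, which had been cultured in charcoal-stripped serum and seeded 5 h beforehand.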

[12] = TOX21_PR_LUC_Followup_Agonist_viability: Viability Assessment in the Tox21 HEK293 Progesterone Receptor (PR) Agonism Luciferase Follow-Up Assay (AID 2283941);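 further: loss of signal means cytotoxicity so actives lower viability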
Method in brief: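 Cytotoxicity counter-readout in the PR-A luciferase reporter line HEK293, with 16 h compound exposure at 37C after cells were cultured in charcoal-stripped serum. Cellular ATP quantified by CellTiter-Glo luminescence.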

[13] = system: Sodium/Iodide Symporter (NIS), SLC5A5 (gene 6528); assay: CPHEA_Stoker_NIS_Inhibition_RAIU: CPHEA's Radioactive Iodide Uptake (RAIU) Assay for Sodium/Iodide Symporter (NIS) Inhibition, Stoker and Laws Labs (AID 2283841)
Method in brief: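 Test chemicals, six concentrations from 0.001 to 100uM in 0.5% DMSO, were co-incubated with carrier-free 125I (final 329pM) on hNIS-HEK293T-EPA monolayers in pH 7.4 HEPES-buffered HBSS. Plates stood 2 hours at room temperature, then were washed cold and counted.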

[14] = CPHEA_Stoker_NIS_Cytotoxicity: Cytotoxicity Assessment for CPHEA's Radioactive Iodide Uptake (RAIU) Assay for Sodium/Iodide Symporter (NIS) Inhibition, Stoker and Laws Labs (AID 2283897);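 on AC50: active means loss of ATP signal versus DMSO meaning cytotoxicity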
Method in brief: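 Viability in hNIS-HEK293T-EPA cells is scored as a drop in luciferase-detected ATP following 2-hour room-temperature exposure (0.001–100uM; triplicate wells, three cell passages), with DMSO as negative control.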

Ratio of Nucleoli Translocation and Cytoplasm, AR (gene 367), sequence (P10275 whole entry, looked up): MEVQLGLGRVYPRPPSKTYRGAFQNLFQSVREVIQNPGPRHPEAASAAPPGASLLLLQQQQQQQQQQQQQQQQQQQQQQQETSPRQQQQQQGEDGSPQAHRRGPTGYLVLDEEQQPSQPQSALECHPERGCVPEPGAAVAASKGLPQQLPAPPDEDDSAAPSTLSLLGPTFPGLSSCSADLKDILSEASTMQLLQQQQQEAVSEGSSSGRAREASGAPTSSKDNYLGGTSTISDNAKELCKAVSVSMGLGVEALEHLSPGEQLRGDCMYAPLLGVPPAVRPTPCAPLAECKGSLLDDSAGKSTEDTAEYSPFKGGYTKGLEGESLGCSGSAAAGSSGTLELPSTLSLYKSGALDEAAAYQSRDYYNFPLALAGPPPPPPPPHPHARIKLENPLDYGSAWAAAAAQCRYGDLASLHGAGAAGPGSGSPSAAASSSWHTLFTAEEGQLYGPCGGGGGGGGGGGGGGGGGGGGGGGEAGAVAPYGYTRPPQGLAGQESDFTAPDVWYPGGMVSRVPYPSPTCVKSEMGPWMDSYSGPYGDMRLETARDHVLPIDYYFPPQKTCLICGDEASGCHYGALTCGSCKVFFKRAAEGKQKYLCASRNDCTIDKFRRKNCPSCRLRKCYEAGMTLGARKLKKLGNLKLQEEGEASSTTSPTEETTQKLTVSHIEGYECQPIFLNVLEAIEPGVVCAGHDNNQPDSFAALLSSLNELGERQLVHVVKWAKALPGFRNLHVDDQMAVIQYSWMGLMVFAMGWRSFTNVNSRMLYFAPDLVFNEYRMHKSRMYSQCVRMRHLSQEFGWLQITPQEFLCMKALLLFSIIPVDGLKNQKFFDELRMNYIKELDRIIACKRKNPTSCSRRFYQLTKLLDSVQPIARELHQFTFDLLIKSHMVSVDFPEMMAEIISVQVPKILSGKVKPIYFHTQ
human Dopamine Transporter (DAT), SLC6A3 (gene 6531), sequence (Q01959 whole entry, looked up): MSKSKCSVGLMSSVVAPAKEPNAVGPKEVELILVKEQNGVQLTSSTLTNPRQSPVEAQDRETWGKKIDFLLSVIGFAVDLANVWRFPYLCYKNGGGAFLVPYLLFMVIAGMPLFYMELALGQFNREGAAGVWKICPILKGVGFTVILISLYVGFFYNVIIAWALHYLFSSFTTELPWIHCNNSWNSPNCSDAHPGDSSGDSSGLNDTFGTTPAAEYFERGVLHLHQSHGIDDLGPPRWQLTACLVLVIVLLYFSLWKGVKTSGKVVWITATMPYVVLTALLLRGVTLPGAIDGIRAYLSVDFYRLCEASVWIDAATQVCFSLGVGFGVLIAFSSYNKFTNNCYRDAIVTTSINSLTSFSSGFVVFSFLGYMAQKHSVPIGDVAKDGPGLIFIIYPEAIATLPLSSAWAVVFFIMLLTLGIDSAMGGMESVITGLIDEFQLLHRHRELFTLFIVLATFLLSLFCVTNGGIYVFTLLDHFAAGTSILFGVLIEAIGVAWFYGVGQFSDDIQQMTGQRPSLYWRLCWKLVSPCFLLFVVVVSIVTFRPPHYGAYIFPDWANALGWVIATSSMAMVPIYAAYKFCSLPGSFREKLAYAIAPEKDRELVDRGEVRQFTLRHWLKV
human Peroxisome Proliferator-activated Receptor alpha (PPARa), PPARA (gene 5465), sequence (Q07869 whole entry, looked up): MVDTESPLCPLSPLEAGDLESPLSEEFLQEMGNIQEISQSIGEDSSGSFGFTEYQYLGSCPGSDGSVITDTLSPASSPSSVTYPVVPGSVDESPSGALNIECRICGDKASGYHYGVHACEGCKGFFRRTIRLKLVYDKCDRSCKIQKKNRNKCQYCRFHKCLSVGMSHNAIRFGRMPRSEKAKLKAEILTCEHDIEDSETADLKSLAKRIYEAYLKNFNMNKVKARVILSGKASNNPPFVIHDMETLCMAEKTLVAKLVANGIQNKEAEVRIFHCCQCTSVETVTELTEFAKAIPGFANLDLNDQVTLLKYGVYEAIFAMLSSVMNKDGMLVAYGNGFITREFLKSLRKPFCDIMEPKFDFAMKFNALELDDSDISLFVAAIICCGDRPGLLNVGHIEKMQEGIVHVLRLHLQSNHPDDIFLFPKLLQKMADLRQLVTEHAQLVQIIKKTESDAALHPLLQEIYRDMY
AR (gene 367), sequence (P10275 whole entry, looked up): as the sequence (P10275 whole entry, looked up) above
Agonist Androgen Response Element (ARE), AR (gene 367), sequence (P10275 whole entry, looked up): as above
Androgen Receptor/SRC-1 Co-activator, AR (gene 367), sequence (P10275 whole entry, looked up): as above
human Caspase 5 (CASP5), CASP5 (gene 838), sequence (P51878 whole entry, looked up): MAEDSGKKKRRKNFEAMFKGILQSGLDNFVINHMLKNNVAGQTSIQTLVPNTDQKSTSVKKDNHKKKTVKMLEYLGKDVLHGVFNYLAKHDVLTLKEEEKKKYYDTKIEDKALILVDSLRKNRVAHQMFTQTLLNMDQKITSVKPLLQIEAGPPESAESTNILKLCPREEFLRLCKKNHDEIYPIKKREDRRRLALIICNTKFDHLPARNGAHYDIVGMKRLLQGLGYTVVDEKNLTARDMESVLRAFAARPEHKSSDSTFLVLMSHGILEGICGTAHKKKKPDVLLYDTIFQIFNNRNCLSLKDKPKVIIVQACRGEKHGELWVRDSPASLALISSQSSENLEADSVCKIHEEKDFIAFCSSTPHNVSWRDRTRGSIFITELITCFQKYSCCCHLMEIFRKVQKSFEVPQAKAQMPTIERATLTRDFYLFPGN

Oc1cc(Cl)ccc1Cl
outcome [1]: inactive | AC50 (TTR (gene 7276)): 1.17 µM (active)

Nc1ccc(-c2ccc(N)c(N)c2)cc1N
AC50 [2]: 5.41 µM (active)

O=CNC(N1CCN(C(NC=O)C(Cl)(Cl)Cl)CC1)C(Cl)(Cl)Cl (configuration not stated)
outcome [3]: inactive | outcome [4]: inactive | outcome (AR (gene 367)): inactive | outcome [5]: inactive | outcome [6]: inactive

Clc1ccc(-c2ccccc2)cc1
outcome [7]: inactive

O=P(O)(Oc1ccccc1)Oc1ccccc1
outcome [1]: inactive

[CH3][Sn]([CH3])([Cl])[Cl]
outcome [8]: inactive

Nc1cc(Cl)cc(Cl)c1
AC50 (TTR (gene 7276)): 6.93 µM (active)

C[C@]12CCC(=O)C(O)=C1CC[C@@H]1[C@@H]2CC[C@]2(C)C(=O)CC[C@@H]12
outcome [9]: inactive | outcome [10]: inactive | outcome [11]: inactive | outcome [12]: inactive

O=C(CCl)c1ccccc1
outcome [13]: inactive | outcome [14]: inactive

CC(C)(c1cc(Cl)c(O)c(Cl)c1)c1cc(Cl)c(O)c(Cl)c1
AC50 [8]: 20.2 µM (active) | outcome [7]: inactive | AC50 [13]: 9.92 µM (active) | AC50 [14]: 81.3 µM (active) | outcome [9]: inactive | outcome [10]: inactive | outcome [11]: inactive | outcome [12]: inactive | AC50 (TTR (gene 7276)): 0.0355 µM (active)
